Source: PubChem (National Center for Advancing Translational Sciences (NCATS))
FLuc counter: qHTS profiling assay for firefly luciferase inhibitor/activator using purifed enzyme and Km concentrations of substrates (counterscreen for miR-21 project); Luciferin 4-monooxygenase (Photinus pyralis), P08659; Potency, µM (series often up to 57.5 µM), for inactives: top-dose activity change, negative = inhibition, actives largely listed as inhibitors; purified FLuc, Km substrates, luminescence inhibition; 360,000 tested, 6.9% active;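 also: plate controls were vehicle for no effect and reference inhibitor for full effect; nearly all actives have a fitted effect of over 55% in size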
Target sequence (P08659 whole entry, looked up): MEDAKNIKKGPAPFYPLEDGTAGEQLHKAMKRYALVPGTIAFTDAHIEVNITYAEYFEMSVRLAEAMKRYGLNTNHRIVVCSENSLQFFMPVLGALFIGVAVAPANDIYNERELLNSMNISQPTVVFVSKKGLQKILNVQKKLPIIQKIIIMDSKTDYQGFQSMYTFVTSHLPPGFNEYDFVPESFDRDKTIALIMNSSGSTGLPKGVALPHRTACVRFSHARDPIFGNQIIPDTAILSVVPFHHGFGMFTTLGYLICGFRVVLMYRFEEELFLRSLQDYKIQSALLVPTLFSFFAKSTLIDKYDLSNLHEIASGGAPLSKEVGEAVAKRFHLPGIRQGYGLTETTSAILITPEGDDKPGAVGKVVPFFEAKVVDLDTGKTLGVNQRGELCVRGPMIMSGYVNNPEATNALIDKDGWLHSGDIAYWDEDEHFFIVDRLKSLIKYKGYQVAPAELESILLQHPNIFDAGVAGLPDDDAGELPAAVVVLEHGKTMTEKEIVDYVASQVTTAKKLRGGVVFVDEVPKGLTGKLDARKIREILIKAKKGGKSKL
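Purified P. pyralis luciferase (10nM final) with 10uM D-luciferin and 10uM ATP (Km levels) in 50mM Tris acetate pH 7.5, 10mM Mg acetate, 0.01% Tween-20, 0.05% BSA; qHTS 6-point titration, ~60 µM downward; luminescence read.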
NPC1 prom act: qHTS Assay for NPC1 Promoter Activators. Huh7 NPC1 promoter luciferase reporter, 24 h. Potency, µM (doses to about 9.22 µM), inactives show at the top dose activation, hits mostly activators. 320,000 tested, 2.4% active. AID 485313, 2010; also: % of control where 0% means no effect; nearly all actives have a fitted effect of over 60% in size
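Huh7 reporter cells (NPC1 promoter driving luciferase) are dosed with compound for 24 h at 37 °C, 5% CO2; luciferase detection reagent is then added and luminescence measured after 10 min at ambient temperature.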
SMN2 splice enh: qHTS Assay for Enhancers of SMN2 Splice Variant Expression; HEK293 SMN2-luciferase splicing reporter, luminescence, 30-36 h; Potency, µM (doses to about 46.1 µM), without a hit: top-dose activity change, positive = activation, most hits filed as activators; 210,000 tested, 2.8% active; AID 1458, 2008; also: % of control where 0% means no effect; nearly all actives have a fitted effect of over 55% in size
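qHTS luciferase splicing reporter: luminescence rises when SMN2 exon 7 is included in transfected HEK293 cells. Compound exposure lasted 30-36 h at 37C, with 4.5 mM final sodium butyrate as control, followed by a ONE-Glo read.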
ELG1 repair inh: qHTS screen for small molecules that inhibit ELG1-dependent DNA repair in human embryonic kidney (HEK293T) cells expressing luciferase-tagged ELG1 | 330,000 tested, 2.3% active | HEK293T ELG1-luciferase reporter, luminescence, 16 h; DNA damage induced by 5-fluorouridine | AID 504467, 2011 | Potency, µM (series often up to 46.1 µM), for inactives: at the top dose activity change, negative = inhibition, usual class: inhibitors; also: % is scaled to controls: 0 for no effect and ±100 for the full control effect; nearly all actives have a fitted effect of over 55% in size
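Cells (2,000 per well) received 5-fluorouridine plus test compound or DMSO and were incubated 16 hr at 37 °C, 5% CO2. Luciferase activity was read by luminescence 30 min after ONE-Glo addition; signal suppression marked inhibition of damage-induced ELG1 function.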
Rab9 prom act: qHTS Assay for Rab9 Promoter Activators. 320,000 tested, 2.8% active. Huh7 Rab9 promoter-luciferase reporter, luminescence, 24 h. Potency, µM (titrated, usually from 9.22 µM), for the others: at the top dose activation, negative = inhibition, actives largely listed as activators; also: % of control where 0% means no effect; nearly all actives have a fitted effect of over 60% in size
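Luciferase signal after 10 min detection reagent at ambient indicates Rab9 promoter upregulation; stably transfected Huh7 cells were treated 24 h with compound in DMSO at 37 °C, 5% CO2.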
ELG1 genotox: qHTS screen for small molecules that induce genotoxicity in human embryonic kidney (HEK293T) cells expressing luciferase-tagged ELG1; HEK293T ELG1-luciferase reporter, luminescence, 16 h; Potency, µM (titrated, usually from 46 µM), without a hit: at the top dose activity change, positive = activation, hits mostly activators; 330,000 tested, 1.3% active; also: % of control where 0% means no effect; nearly all actives have a fitted effect of over 60% in size
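16 hr compound incubation (37 °C, 5% CO2) of HEK293T cells carrying luciferase-tagged ELG1; luciferase then measured by ONE-Glo luminescence after 30 min at RT.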
Starred values were filed as active, the others as inactive; [ ] = another dose, or the depositor's remark. Compounds with a hit are over-represented: about 9.2% of the library has one in this group of screens. Calls follow the shape of the dose curve; as a rule, active = well fitted curve in the direction sought with a large enough effect; inconclusive = small, poorly fitted or top-dose-only effect, or another doubt; inactive = no such curve, though single readings can be large; an effect the other way counts as inactive or inconclusive. Potency is read from the fitted curve at half-maximal effect.

Screening CCN(CC(=O)Nc1ccc(NC(C)=O)cc1)C(=O)c1ccc(=O)n(C)n1 returned FLuc counter 4.9%, NPC1 prom act -5.8%, ELG1 repair inh 26.3%, Rab9 prom act -3.9% and ELG1 genotox 1.2%.
CC(C)(C)C(=O)Cn1ncc(N2CCCC2)c(Br)c1=O was read as FLuc counter inconclusive, NPC1 prom act inconclusive, SMN2 splice enh 23.6%, ELG1 repair inh inconclusive, Rab9 prom act 3.98µM* and ELG1 genotox inconclusive.
`CCOc1ccc(N=Nc2c(N)[nH][nH]c2=O)cc1` gave FLuc counter 10.7µM*, NPC1 prom act inconclusive, SMN2 splice enh inconclusive, ELG1 repair inh inconclusive, Rab9 prom act inconclusive and ELG1 genotox inconclusive.
CC(=O)Oc1ccc2nc(-c3cccs3)oc(=O)c2c1 was read as FLuc counter inconclusive, NPC1 prom act -2.0%, SMN2 splice enh -10.7%, ELG1 repair inh 22.5%, Rab9 prom act -3.5% and ELG1 genotox 2.1%.
CC/C(Cc1ccccc1)=N/NC(=O)CNC(=O)c1ccc(Cl)cc1Cl was read as FLuc counter -0.8%, NPC1 prom act 2.6%, ELG1 repair inh -4.4%, Rab9 prom act -2.1% and ELG1 genotox -0.9%.
COc1ccc(OCC(=O)Nn2c(-c3ccc(C)cc3)nc3ccccc3c2=O)cc1 was read as FLuc counter 2.1%, NPC1 prom act -2.7%, SMN2 splice enh -34.1%, ELG1 repair inh -1.5%, Rab9 prom act -4.2% and ELG1 genotox -0.2%.
For Cc1ccc(S(=O)(=O)N2CCCCC2)cc1NC(=O)COc1ccccc1F the results were FLuc counter -18.5%, NPC1 prom act -5.6%, SMN2 splice enh 0.2%, ELG1 repair inh 4.0%, Rab9 prom act -1.7% and ELG1 genotox -4.5%.
COc1ccc(/C=C/C(=O)NCC(=O)N/N=C(/C)c2ccco2)cc1 was read as FLuc counter inconclusive, NPC1 prom act -0.1%, ELG1 repair inh 14.3%, Rab9 prom act 0.4% and ELG1 genotox 0.8%.
For CC(=O)c1ccc(NC(=S)N2CCCC2)cc1 the results were FLuc counter -24.6%, NPC1 prom act 17.7%, ELG1 repair inh inconclusive, Rab9 prom act 17.1% and ELG1 genotox inconclusive.
CCCn1c(N)c(C(=O)CSc2nnc(-c3ccco3)n2Cc2ccccc2)c(=O)[nH]c1=O was read as FLuc counter -0.8%, NPC1 prom act 0.7%, SMN2 splice enh -15.5%, ELG1 repair inh 14.6µM*, Rab9 prom act -2.2% and ELG1 genotox -7.8%.
CC(=O)N(Cc1cccnc1)c1cccc(-c2nc3ccccc3s2)c1 was read as FLuc counter -15.4%, NPC1 prom act 3.5%, ELG1 repair inh inconclusive, Rab9 prom act -16.6% and ELG1 genotox 2.3%.
Screening O=C(Nc1ccccc1C(=O)Nc1ccccc1)c1ccco1 returned FLuc counter -1.9%, NPC1 prom act -0.5%, ELG1 repair inh 16.4%, Rab9 prom act -1.4% and ELG1 genotox 3.6%.
Cc1ccccc1OCCC(=O)OCC(=O)NC1CC1 was read as FLuc counter 5.7%, NPC1 prom act -3.4%, ELG1 repair inh 15.9%, Rab9 prom act 1.6% and ELG1 genotox -1.6%.
Screening O=C(NCCCN1CCCC1=O)c1cc(-c2ccc(F)cc2)nc2ccccc12 returned ELG1 repair inh 18.3µM* and ELG1 genotox -5.4%.
COc1cccc(N=Nc2c(N)[nH][nH]c2=O)c1 was read as FLuc counter 15.1µM*, NPC1 prom act 25.1%, SMN2 splice enh 10µM*, ELG1 repair inh inconclusive, Rab9 prom act 27.8% and ELG1 genotox inconclusive.
Screening c1ccc(-c2csc(Nc3cccnc3)n2)cc1 returned FLuc counter 10.7µM*, NPC1 prom act inconclusive, ELG1 repair inh inconclusive, Rab9 prom act 2.82µM* and ELG1 genotox inconclusive.
`COC(=O)c1cc(OC)c(OC)cc1NC(=O)C(C)c1ccc([N+](=O)[O-])cc1` (stereo not given) gave FLuc counter 1.7%, NPC1 prom act -2.3%, SMN2 splice enh -7.8%, ELG1 repair inh inconclusive, Rab9 prom act 2.3% and ELG1 genotox 1.0%.
For CCc1ccc(OCC(=O)NCc2nc(-c3cccc(C)c3)no2)c(Br)c1 the results were FLuc counter -10.8% and SMN2 splice enh -0.2%.
Screening COc1ccc(CNn2c(-c3cccs3)nc3ccccc3c2=O)cc1OC returned FLuc counter -10.3%, NPC1 prom act -2.2%, SMN2 splice enh -87.1%, ELG1 repair inh 8.2µM*, Rab9 prom act 1.8% and ELG1 genotox -8.6%.
COc1cccc(N2C(=O)C(CC(=O)Nc3ccc(F)cc3)N(CCC3=CCCCC3)C2=O)c1 (stereo not given) was read as FLuc counter -12.9% and SMN2 splice enh 8.3%.
`COc1ccc(NC(=O)Nc2ccc3c(c2)CCC3)c(OC)c1` gave FLuc counter -3.5%, NPC1 prom act 4.3%, SMN2 splice enh -6.8%, ELG1 repair inh 23.7%, Rab9 prom act 10.3% and ELG1 genotox 11.5%.
`COc1cc(NC(=O)c2cccs2)c(OC)cc1NC(=O)c1ccco1` gave FLuc counter -8.5%, NPC1 prom act -0.8%, SMN2 splice enh -22.1%, ELG1 repair inh -12.1%, Rab9 prom act 1.9% and ELG1 genotox -1.2%.
`Cc1ccc(SCc2nc(-c3ccccc3)no2)cc1` gave FLuc counter 0.4%[2.3 µM], NPC1 prom act 2.1%, SMN2 splice enh 21.1%, ELG1 repair inh 18.6%, Rab9 prom act 20.6% and ELG1 genotox 5.6%.
For COC(c1ccccc1)c1nnc(CCC(=O)N(C)C(C2CC2)C2CC2)o1 (stereo not given) the results were FLuc counter 13.5µM*, NPC1 prom act inconclusive, ELG1 repair inh inconclusive, Rab9 prom act 2.82µM* and ELG1 genotox inconclusive.
Screening c1ccc(SCc2nc(-c3ccncc3)no2)cc1 returned FLuc counter 16.9µM*, NPC1 prom act 3.98µM*, SMN2 splice enh 11.2µM*, ELG1 repair inh inconclusive, Rab9 prom act inconclusive and ELG1 genotox 14.6µM*.
Screening O=C(/C=C/c1c(F)cccc1Cl)c1ccc(F)cc1 returned FLuc counter 6.75µM*, NPC1 prom act 0.6%, SMN2 splice enh -72.4%, ELG1 repair inh inconclusive, Rab9 prom act 12.8% and ELG1 genotox 1.6%.
`CCOc1cccc(-c2cc(C(=O)N3N=C(C)CC3(O)C(F)F)c3ccccc3n2)c1` (stereo not given) gave FLuc counter 23.9µM*, NPC1 prom act -9.5%, SMN2 splice enh 3.3%, ELG1 repair inh inconclusive, Rab9 prom act -5.2% and ELG1 genotox -1.9%.
